Measured values as given in the supplement of paper PMC11732987, “Enantioselective OTUD7B fragment discovery through chemoproteomics screening and high-throughput optimisation” (Communications Chemistry, 2025).

Tests used:
Assay in all cases: log2 ratio of Biotin-Ahx-Ub-VS probe labelling (fragment/DMSO); higher = less target engagement (more negative = stronger competition), active = hit call of the paper (q ≤ 0.05, log2 ratio ≤ -1)
Conditions in all cases: compound concentration: 200 uM; treatment time: 3 h
USP34 = USP34 (UniProt Q70CQ2)
In short: (§1)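 Global-median-normalised Spectronaut label-free quantities were compared by unpaired t-test, and values are average log2 ratios of fragment over vehicle. Only proteins with ≥2 unique peptides were used. HEK293T lysate (495 µg per sample) was treated in triplicate with fragment at 200 µM or vehicle for 3 h and then with Biotin-Ahx-Ub-VS at 0.5 µM final for 1 h. Labelled DUBs were then NeutrAvidin-enriched, digested with LysC and trypsin, and run by diaPASEF LC-MS/MS.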

USP36 = target: T1, USP36 (UniProt Q9P275)
T1 sequence (whole entry): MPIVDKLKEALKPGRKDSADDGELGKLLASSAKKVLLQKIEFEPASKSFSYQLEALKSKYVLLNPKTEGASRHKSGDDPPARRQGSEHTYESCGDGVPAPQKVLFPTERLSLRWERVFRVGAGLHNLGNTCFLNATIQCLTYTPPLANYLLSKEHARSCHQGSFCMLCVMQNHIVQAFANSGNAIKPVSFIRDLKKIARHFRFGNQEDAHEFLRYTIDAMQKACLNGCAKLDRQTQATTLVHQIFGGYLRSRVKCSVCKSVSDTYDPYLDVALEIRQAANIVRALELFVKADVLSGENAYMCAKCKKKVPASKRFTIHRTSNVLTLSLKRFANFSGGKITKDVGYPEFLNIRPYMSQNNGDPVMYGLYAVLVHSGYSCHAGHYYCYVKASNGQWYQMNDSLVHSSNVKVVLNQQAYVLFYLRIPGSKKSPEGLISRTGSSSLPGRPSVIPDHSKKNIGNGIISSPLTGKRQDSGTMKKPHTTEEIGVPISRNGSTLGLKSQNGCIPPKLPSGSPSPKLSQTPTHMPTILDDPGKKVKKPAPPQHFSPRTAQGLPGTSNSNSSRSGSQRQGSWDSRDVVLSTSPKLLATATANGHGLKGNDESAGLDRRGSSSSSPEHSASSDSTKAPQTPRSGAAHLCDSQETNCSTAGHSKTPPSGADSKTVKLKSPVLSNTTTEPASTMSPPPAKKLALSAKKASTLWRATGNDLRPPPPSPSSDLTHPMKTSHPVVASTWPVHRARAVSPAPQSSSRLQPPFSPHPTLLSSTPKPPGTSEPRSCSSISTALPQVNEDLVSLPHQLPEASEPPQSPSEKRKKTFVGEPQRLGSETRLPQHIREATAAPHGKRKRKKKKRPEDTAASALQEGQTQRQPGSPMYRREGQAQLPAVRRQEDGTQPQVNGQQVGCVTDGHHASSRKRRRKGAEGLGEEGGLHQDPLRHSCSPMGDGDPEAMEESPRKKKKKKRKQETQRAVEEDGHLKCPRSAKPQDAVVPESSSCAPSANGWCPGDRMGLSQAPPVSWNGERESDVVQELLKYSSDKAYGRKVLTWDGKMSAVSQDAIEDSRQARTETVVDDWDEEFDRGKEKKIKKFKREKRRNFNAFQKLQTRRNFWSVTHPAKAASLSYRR
In short: as §1

USP38 = target: T2, USP38 (UniProt Q8NB14)
T2 sequence (whole entry): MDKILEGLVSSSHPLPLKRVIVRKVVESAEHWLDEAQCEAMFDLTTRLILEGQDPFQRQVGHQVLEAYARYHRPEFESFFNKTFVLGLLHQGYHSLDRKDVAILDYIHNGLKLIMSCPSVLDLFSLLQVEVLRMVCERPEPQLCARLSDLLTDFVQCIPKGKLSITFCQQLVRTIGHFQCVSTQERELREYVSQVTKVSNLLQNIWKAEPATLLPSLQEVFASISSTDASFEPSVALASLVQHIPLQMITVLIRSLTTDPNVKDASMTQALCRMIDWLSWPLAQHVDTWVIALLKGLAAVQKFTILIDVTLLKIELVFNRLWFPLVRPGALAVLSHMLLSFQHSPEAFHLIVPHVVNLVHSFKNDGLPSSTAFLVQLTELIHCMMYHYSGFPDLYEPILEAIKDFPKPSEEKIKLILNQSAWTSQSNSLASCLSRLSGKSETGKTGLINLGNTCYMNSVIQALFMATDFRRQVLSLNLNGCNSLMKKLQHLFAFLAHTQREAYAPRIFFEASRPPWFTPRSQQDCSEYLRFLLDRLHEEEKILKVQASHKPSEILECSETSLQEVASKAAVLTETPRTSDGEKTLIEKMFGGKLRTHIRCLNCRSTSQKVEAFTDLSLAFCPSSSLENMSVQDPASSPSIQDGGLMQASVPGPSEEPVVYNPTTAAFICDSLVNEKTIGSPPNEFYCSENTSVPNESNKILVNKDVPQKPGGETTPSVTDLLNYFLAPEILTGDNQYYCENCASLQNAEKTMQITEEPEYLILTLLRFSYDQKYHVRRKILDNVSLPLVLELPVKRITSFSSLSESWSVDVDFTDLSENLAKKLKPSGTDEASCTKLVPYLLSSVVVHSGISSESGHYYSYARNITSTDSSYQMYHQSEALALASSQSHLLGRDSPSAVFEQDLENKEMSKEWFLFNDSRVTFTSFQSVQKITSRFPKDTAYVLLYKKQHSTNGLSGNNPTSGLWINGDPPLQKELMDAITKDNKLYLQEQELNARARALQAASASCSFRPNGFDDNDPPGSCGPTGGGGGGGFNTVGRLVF
In short: as §1

USP39 = target: T3, USP39 (UniProt Q53GS9)
T3 sequence (whole entry): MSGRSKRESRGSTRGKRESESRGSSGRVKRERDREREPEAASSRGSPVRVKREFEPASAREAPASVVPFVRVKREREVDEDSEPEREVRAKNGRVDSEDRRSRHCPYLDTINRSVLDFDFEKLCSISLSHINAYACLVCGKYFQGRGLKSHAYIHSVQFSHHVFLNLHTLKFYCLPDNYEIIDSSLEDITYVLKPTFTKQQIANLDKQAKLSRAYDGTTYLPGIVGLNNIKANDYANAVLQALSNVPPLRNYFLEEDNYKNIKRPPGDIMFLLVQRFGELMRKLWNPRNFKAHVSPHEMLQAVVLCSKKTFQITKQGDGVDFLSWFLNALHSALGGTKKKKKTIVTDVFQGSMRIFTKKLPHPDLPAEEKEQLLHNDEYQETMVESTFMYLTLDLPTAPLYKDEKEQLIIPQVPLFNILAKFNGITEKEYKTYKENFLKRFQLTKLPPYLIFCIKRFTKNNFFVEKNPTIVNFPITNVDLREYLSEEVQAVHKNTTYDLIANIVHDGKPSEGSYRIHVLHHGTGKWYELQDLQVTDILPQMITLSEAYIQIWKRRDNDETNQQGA
In short: as §1

USP4 = target: T4, USP4 (UniProt Q13107)
T4 sequence (whole entry): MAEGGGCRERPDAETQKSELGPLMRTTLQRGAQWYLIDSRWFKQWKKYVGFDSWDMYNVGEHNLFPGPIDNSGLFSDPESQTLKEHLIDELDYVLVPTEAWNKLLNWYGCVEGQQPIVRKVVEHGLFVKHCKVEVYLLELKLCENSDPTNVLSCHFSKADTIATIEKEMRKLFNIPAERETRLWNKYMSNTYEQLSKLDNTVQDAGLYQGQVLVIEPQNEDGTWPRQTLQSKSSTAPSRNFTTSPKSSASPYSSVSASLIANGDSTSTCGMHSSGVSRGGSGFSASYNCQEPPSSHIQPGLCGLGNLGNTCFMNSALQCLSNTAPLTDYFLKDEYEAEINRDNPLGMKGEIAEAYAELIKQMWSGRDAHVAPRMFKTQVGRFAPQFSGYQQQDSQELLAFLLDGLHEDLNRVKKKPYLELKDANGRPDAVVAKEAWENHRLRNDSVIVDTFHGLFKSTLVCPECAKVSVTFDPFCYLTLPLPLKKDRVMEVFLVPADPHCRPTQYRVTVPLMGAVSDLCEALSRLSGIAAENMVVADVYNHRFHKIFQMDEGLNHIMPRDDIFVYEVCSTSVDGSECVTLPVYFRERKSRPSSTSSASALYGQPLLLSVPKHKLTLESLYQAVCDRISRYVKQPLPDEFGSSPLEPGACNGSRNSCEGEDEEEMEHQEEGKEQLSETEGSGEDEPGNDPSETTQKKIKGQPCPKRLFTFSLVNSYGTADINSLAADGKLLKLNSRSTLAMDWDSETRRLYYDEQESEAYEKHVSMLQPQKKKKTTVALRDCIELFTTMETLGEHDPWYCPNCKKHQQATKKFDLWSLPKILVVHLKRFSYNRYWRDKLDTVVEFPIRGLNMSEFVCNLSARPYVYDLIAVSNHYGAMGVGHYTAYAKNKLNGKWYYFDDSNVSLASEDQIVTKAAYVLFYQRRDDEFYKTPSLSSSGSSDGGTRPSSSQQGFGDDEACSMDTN
In short: as §1

Measured: log2 ratio of Biotin-Ahx-Ub-VS probe labelling

USP34, sequence (Q70CQ2 whole entry, the tested form may be a part): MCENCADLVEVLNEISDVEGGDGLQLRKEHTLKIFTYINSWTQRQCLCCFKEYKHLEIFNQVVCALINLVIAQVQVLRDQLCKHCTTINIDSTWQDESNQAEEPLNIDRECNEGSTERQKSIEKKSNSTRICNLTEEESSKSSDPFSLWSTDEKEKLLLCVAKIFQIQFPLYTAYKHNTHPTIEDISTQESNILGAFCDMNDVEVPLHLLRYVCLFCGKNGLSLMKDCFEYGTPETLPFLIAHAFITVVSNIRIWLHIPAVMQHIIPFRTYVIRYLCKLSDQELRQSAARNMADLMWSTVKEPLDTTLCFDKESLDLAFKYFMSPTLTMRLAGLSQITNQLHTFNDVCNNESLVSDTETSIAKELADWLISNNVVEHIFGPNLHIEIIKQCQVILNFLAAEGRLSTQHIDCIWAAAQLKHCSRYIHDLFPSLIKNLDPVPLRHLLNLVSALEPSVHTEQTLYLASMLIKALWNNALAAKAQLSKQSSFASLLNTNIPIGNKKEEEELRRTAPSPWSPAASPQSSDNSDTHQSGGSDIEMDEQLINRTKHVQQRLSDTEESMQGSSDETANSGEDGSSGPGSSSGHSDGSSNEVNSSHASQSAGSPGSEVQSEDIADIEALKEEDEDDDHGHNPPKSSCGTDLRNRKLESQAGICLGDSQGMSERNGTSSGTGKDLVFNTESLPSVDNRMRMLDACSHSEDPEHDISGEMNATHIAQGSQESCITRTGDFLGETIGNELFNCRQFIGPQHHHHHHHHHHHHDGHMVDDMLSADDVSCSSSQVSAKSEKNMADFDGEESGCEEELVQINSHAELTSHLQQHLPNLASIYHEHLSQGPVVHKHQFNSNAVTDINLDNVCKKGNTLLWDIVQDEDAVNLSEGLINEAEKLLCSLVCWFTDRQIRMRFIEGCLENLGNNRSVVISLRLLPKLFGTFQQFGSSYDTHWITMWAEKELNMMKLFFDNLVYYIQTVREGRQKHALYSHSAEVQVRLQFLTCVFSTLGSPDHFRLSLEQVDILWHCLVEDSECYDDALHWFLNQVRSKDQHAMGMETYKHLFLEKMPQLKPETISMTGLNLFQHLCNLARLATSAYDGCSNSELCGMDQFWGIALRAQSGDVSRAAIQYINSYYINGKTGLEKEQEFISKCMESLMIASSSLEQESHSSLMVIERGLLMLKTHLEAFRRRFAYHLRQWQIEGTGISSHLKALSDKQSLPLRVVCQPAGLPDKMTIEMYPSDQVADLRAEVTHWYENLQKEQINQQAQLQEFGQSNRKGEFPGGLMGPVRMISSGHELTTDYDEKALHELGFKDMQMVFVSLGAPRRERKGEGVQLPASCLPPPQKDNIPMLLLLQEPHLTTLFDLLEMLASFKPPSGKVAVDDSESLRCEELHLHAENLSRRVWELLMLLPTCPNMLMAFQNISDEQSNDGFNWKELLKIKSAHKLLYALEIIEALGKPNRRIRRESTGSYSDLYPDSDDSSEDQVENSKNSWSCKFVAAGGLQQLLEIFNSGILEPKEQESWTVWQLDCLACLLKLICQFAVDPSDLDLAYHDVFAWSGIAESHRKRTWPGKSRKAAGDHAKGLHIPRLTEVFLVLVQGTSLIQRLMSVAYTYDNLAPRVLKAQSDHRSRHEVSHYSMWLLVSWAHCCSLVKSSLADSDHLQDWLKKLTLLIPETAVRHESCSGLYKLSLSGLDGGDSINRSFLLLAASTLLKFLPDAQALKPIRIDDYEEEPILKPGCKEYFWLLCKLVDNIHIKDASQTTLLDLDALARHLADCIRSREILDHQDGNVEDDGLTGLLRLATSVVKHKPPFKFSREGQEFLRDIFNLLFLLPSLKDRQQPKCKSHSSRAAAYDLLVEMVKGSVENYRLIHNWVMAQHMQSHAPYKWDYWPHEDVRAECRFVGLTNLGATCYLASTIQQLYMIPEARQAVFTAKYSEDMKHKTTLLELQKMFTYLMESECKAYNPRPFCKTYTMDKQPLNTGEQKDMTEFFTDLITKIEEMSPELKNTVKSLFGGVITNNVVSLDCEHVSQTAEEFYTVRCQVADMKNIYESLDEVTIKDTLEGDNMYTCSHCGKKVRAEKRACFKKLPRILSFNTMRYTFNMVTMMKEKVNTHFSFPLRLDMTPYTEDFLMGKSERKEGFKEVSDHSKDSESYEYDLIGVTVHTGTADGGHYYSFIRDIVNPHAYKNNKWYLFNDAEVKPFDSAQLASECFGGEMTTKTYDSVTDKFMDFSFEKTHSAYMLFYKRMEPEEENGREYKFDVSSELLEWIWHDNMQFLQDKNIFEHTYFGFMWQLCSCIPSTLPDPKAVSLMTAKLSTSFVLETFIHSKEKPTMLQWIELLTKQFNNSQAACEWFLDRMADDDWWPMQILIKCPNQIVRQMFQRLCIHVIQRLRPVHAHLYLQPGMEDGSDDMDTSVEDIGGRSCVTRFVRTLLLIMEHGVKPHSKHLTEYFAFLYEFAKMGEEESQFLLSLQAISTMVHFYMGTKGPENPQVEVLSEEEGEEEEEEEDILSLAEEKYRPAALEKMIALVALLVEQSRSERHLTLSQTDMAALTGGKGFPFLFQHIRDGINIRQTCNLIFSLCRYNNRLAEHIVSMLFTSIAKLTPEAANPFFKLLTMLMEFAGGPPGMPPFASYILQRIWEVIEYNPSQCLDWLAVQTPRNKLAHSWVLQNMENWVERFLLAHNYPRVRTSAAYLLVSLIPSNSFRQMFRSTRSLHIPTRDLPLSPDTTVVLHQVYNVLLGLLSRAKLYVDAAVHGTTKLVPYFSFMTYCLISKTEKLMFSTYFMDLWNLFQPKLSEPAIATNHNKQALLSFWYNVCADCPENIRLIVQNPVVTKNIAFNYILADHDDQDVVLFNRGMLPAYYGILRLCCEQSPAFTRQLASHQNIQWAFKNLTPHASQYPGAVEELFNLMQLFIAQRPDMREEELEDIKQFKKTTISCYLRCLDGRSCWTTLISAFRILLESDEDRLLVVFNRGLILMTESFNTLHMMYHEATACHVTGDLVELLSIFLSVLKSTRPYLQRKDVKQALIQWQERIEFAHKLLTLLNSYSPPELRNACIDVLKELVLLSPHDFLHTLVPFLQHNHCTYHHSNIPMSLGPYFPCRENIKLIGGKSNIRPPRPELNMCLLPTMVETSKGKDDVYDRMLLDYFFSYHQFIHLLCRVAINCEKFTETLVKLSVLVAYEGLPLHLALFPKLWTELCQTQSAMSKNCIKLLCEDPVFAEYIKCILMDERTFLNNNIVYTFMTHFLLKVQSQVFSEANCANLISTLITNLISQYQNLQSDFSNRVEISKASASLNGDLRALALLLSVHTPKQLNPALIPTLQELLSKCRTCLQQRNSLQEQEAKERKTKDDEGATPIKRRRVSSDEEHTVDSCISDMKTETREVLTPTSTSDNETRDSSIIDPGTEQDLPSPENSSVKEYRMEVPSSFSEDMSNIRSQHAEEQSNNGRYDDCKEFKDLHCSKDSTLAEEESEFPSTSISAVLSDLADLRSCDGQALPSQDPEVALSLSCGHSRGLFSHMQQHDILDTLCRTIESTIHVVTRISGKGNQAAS

Cc1cccc2nc(CCNC(=O)CCl)cn12.Cl
inactive: USP34 -0.19 | USP36 -0.179 | USP38 -0.0583 | USP39 0.203 | USP4 -0.184
